Laboratory results: PMC4336329 (PLoS ONE, 2015)
Out of some 310,000 compounds screened, about 14,000 (4.5%) showed an effect of 50% or more. Effects have a minus sign here. The entries come from a sample that favours strong results as a whole.

Biological target: human ether-à-go-go-related gene (hERG) potassium channel (human, UniProt Q12809)
Experiment: primary screen, population patch clamp on CHO cells stably expressing hERG; higher = less effect of the substance
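Further: peak tail current of the secondary pulse compared with the same well before compound.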

human ether-à-go-go-related gene (hERG) potassium channel, sequence (Q12809 whole entry, looked up): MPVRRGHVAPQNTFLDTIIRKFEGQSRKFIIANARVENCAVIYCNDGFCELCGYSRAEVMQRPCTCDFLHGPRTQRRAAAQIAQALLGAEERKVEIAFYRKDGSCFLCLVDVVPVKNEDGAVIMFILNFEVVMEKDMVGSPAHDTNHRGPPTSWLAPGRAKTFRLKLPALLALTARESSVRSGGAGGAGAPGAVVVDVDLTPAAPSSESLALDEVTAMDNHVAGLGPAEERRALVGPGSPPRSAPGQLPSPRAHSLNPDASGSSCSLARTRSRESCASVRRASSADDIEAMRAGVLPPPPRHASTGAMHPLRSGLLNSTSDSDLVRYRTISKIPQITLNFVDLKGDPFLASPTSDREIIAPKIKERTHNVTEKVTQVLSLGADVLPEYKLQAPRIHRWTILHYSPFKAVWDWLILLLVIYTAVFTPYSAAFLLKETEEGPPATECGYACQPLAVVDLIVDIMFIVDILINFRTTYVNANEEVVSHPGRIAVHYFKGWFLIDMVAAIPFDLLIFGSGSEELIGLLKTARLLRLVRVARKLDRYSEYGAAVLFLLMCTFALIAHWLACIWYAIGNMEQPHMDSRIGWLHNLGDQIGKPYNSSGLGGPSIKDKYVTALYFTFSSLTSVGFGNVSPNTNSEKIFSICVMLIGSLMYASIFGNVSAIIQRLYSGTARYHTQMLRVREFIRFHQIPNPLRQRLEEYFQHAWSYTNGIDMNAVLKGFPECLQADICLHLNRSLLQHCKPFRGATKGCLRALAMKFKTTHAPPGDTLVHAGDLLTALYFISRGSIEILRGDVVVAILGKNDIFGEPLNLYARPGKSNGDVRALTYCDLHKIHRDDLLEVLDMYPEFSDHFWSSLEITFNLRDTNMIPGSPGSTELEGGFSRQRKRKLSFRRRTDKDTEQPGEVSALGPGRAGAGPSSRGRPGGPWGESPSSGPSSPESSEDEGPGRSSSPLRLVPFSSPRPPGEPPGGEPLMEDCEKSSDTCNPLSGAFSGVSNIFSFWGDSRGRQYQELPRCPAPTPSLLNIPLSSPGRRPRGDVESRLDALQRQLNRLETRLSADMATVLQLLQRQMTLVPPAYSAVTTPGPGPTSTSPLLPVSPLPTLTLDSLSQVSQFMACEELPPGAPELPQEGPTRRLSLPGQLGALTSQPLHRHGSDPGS

SMILES | hERG current change (%, negative = inhibition) at 10uM [%]
O=C(NCc1cccnc1)c1cccc2c1C(=O)N(Cc1cccnc1)C2 | -11
CC(C)Cc1ccc(CN2CCCC(NC(=O)c3cccc(-n4cnnc4)c3)C2)cc1 (stereo not drawn) | -81
COc1ccc(C(NC(N)=O)c2ccccc2)cc1 (stereo not drawn) | 10.3
COc1ccc(CCNC(=O)C2CCN(Cc3nc(-c4ccccc4F)oc3C)CC2)cc1OC | -45.4
CCOC(=O)C1CCN(c2nc3c(C)cccn3c(=O)c2/C=C(\C#N)S(=O)(=O)c2ccccc2)CC1 | -18.1
COc1ccc(CCNCC(O)COc2ccc(OC)cc2C(C)(C)C)cc1 (stereo not drawn) | -38.8
CCn1cc(C(=O)N2CCCC(C(=O)c3ccc4ccccc4c3)C2)cn1 (stereo not drawn) | -18.1
C=CCn1c(SCC(=O)NC2CC2)nnc1-c1cccc(OC)c1 | 2.24
CN(C)CCCNC(=O)c1ccc(Cl)c(S(=O)(=O)N(C)c2ccccc2)c1.Cl | -35
C=CCSc1nccc(-c2nn(-c3ccc(C)cc3)ccc2=O)n1 | -8.82
COc1ccc2cc(C(=O)C3CCCN(C(=O)c4cccnc4)C3)ccc2c1 (stereo not drawn) | -25.1
CCc1ccccc1NC(=O)Cn1nc(C(F)(F)F)c2c1CCC2 | 7.74
COC(=O)/C=c1\sc2ncnn2c1=O | 3.63
CC1CCc2c(sc(NC(=O)CCC(=O)O)c2C(=O)NC2CC2)C1 (stereo not drawn) | 18.1
Cc1cc(NC(=O)CN2C(=O)NC(C)(c3ccc(Cl)cc3)C2=O)no1 (stereo not drawn) | 39.2
Cc1cc(NC(=O)C(=O)NCCN2CCN(C(=O)c3cccs3)CC2)ccc1Br | -63.7
N#CCC(=O)NNc1c([N+](=O)[O-])cc(C(F)(F)F)cc1[N+](=O)[O-] | 28.8
Cc1ccc(CC(=O)Nc2ccc(S(=O)(=O)Nc3ncccn3)cc2)cc1 | 19.9
CCOC(=O)C1CCCN(C(=O)c2ccc3c(c2)NC(=O)C(N2CCOCC2)S3)C1 (stereo not drawn) | 19.7
O=C(c1ccc(C(F)(F)F)cc1)C1CCCN(Cc2ccncc2)C1 (stereo not drawn) | -23.7
CC(C)C(=O)Nc1ccc2c(c1)nc(CCN1CCN(c3ccccn3)CC1)n2C | -18.2
COc1ccccc1N1CCN(Cc2ccccc2F)CC1 | -17.6
NC(=O)C1(N2CCCCC2)CCN(Cc2ccc(Br)cc2)CC1 | -51

SMILES | hERG current change (%, negative = inhibition) at 10uM [%]
CC(=O)c1cnc2nc(SCc3ccccc3)nn2c1C | 0.852
COc1cccc(CN2CCN(CC(=O)Nc3ccccc3Cl)CC2)c1 | -72
Cc1nnc2ccc(-c3ccc(NS(C)(=O)=O)cc3)nn12 | -16
Cn1c(O)c(N=Nc2nc(-c3ccccc3)cs2)c2ccccc21 | -6.78
CCc1onc(C)c1C(=O)Nc1ccc(N2CCOCC2)cc1 | 15
O=C(CCc1nnc2n(Cc3ccc(F)cc3)c(=O)c3ccccc3n12)NCCCN1CCOCC1 | -16.4
COc1ccccc1/C=C/C(=O)NCC(=O)N/N=C/c1ccccc1[N+](=O)[O-] | -36.9
S=C(Nc1ccc(Cl)cc1)NC1CC2CCCC(C1)N2C1CC1 (stereo not drawn) | -32.9
COc1cc(NC(=O)c2c3c(nc4ccccc24)CCC3)cc(OC)c1 | 11.3
CCCC(C)NC(=O)COC(=O)c1ccc(Cl)c(S(N)(=O)=O)c1 (stereo not drawn) | 8.02
O=C(NC1CC2CCCC(C1)N2CC(=O)N1CCCc2ccccc21)C1CCCCC1 (stereo not drawn) | -70.6
COc1ccc(N(CC(=O)NCc2cccnc2)S(=O)(=O)c2ccc(C)c([N+](=O)[O-])c2)cc1 | -36.6
CN(c1ccccc1)S(=O)(=O)c1cc(C(=O)NCCCn2ccnc2)ccc1Cl | -60.3
Cc1nc2c(-c3ccc(F)cc3)c(C)nn2c(C)c1CCC(=O)N1CCN(c2ccc(F)cc2)CC1 | -74.6
COc1ccc(C(=O)NC2CCc3ccccc32)cc1OC1CCN(C(C)=O)CC1 (stereo not drawn) | -0.012
COc1ccccc1N1CCN(C(=O)COc2cc(C)ccc2C)CC1 | -18.3
O=C(CCC1CCN(Cc2ccc(C#CCCO)cc2)CC1)NC1CC1 | -46.7
Cc1ccc(OC2CCN(C(=O)C3CCC(=O)N(C4CC4)C3)CC2)cc1 (stereo not drawn) | -15.8
CCOc1c2ccc(C(=O)N[C@H](C)C3CCCCC3)cc2nn1CCOC | -18.2
Cc1cc(C(F)F)n2ncc(C(=O)N3CCC(C(N)=O)CC3)c2n1 | 16.1
CC(=O)Nc1ccc(OCC(O)CN2CCN(c3ccccc3Cl)CC2)cc1 (stereo not drawn) | -50.2
O=C(Nc1ccccc1N1CCN(C(=O)c2ccccc2)CC1)c1ccccc1Cl | -78.8
